TGFb inhibitor – blocks TGF-b signaling. 410,000 tested, 1.2% active. HepG2 CAGA-GFP TGF-b/SMAD3 reporter, GFP fluorescence, 18 h; TGF-beta stimulated, 500 pg/mL final. Potency, µM (doses to about 46.1 µM), for the others: at the top dose activity, negative = inhibition, actives largely listed as inhibitors; further: on the % scale 0 is the no-effect control and ±100 the full control effect; nearly all actives have a fitted effect of over 65% in size
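Using HEPG2 CAGA-GFP reporter cells at 1000 cells/well, we pinned test compounds, stimulated with recombinant TGF-beta (500 pg/mL final) and measured total well GFP after 18 h.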
HepG2 viability – counter-screen for TGF-b inhibitors: cytotoxicity in HepG2 cells; AID 588856; 410,000 tested, 0.76% active; Potency, µM (doses to about 46.1 µM), for the others: top-dose activity change, negative = cytotoxicity, most hits filed as cytotoxic; HepG2 CAGA-GFP viability, ATP luminescence, 18 h
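HepG2 CAGA-GFP cells (1000/well, DMEM with 1% FBS) received compound, then TGF-beta at 500 pg/mL final, and were incubated 18 hours at 37 degrees C. Viability was read by CellTiter-Glo luminescence. Media-only wells were set as complete cell-killing and DMSO as no toxicity.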
S2 tox – reduces viability in counter-screen for ATXN expression inhibitors; S2 cells (HEK-293 line with an ATXN2-luciferase reporter) viability, CellTiter-Fluor protease fluorescence, 24 h; 400,000 tested, 0.49% active; AID 651635; Potency, µM (doses to about 56.7 µM), hits mostly cytotoxic; further: nearly all actives have a fitted effect of over 40% in size
ATXN2 expr inh – inhibitors of ATXN2 expression; 360,000 tested, 0.72% active; HEK-293 ATXN2-luciferase reporter, luminescence, 24 h; Potency, µM (doses to about 57 µM), inactives show top-dose activity change, negative = inhibition, usual class: inhibitors; further: on the % scale 0 is the no-effect control and ±100 the full control effect; nearly all actives have a fitted effect of over 55% in size
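qHTS (up to 57 uM final) was run with 24 h compound exposure of reporter cells at 37 °C. Each well was multiplexed: SteadyGlo luminescence measured ATXN2-luciferase expression after a fluorogenic Gly-Phe-AFC viability readout (25 uM final).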
HT1080 IDH1KD tx – toxicity to HT-1080 IDH1 knockdown cells (counter line). Potency, µM (doses to about 46.1 µM), for the others: at the highest dose activity, negative = toxicity, most hits filed as cytotoxic. 360,000 tested, 2% active. HT-1080 IDH1 knockdown viability, ATP luminescence, 48 h;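 further: 0% = DMSO wells and -100% = cell-free medium wells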
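In this qHTS, HT-1080 cells depleted of IDH1 are exposed for 48 h at 37 °C to compound titrations. Toxicity is scored from CellTiter-Glo luminescence, with DMSO as full viability and medium alone as none.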
HT1080-NT tox – kills 2HG-producing HT-1080-NT fibrosarcoma cells | Potency, µM (series often up to 46.1 µM), for the others: at the highest dose activity, negative = less viability, usual class: cytotoxic | 360,000 tested, 1.6% active | HT-1080-NT fibrosarcoma viability, CellTiter-Glo ATP luminescence, 48 h | AID 686970;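 further: NT is the 2HG producing partner of a matched IDH1 knockdown line; 0% = DMSO-treated cells and -100% = media-only wells without cells; nearly all actives have a fitted effect of over 55% in size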
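HT-1080-NT fibrosarcoma cells (2HG-overproducing), 750 cells/well in RPMI with 5% FBS, dosed after 2 h and incubated 48 h at 37C. CellTiter-Glo luminescence normalized to DMSO and no-cell wells; concentration-response curves fitted and classed.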
The depositor's hits bear a star; i = inactive; ? = inconclusive; / = no result given; ! = a repeat was not active; [ ] = another dose, or the depositor's remark. This is a sample that favours compounds with a hit; in the whole collection about 3.8% have one here. The call rests on the fitted dose curve; in most records, active means well fitted curve in the direction sought with a large enough effect; inconclusive means small, poorly fitted or top-dose-only effect, or another doubt; inactive means no such curve, though single readings can be large; an effect the other way counts as inactive or inconclusive. Potency means the concentration at half of the fitted maximal effect.

SMILES	TGFb inhibitor	HepG2 viability	S2 tox	ATXN2 expr inh	HT1080 IDH1KD tx	HT1080-NT tox
C[C@]12CC[C@H](O)C[C@H]1CCC1C2CC[C@]2(C)[C@@H](c3ccc(=O)oc3)C[C@H]3O[C@]132 (stereo not given in full)	7.94µM*	6.31µM*	/	/	/	/
CC12CCC(O)CC1CCC1C2CCC2(C)C(C3=CC(=O)OC3)C(O)CC12O (stereo not given)	10µM*	-63.7%	?	?	1.64µM*	?
COc1ccccc1CNC(=O)Cn1c(=O)oc2cc(S(=O)(=O)N3CCC(C)CC3)ccc21	?	-32.9%	i	-20.4%	/	/
C[C@@H]1CN([C@H](C)CO)C(=O)CCCn2cc(nn2)CO[C@H]1CN(C)C(=O)Oc1cccc2ccccc12	?	10µM*	i	-1.9%	11.6%	6.2%
ClCCN(CCCl)c1ccc(/C=C/c2sc3ccccc3[n+]2CCCCI)cc1	?	-15.0%	/	/	/	/
C[C@@H]1[C@H]2Cc3ccc(O)cc3[C@]1(C)CCN2C	/	/	i	/	/	/
C[C@]12CC[C@H]3[C@@H](CC[C@@]45O[C@H]4C(O)=C(C#N)C[C@]35C)[C@H]1CC[C@H]2O	/	/	i	-6.2%	/	/
Cc1nc(-c2cccc(NC(=O)c3ccc(Cl)c(S(=O)(=O)N4CCCC4)c3)c2)cs1	?	-9.2%	?	/	-19.9%	-7.9%
CC(=O)OC1CC(OC2C(O)CC(OC3C(O)CC(OC4CCC5(C)C(CCC6C5CC(O)C5(C)C(C7=CC(=O)OC7)CCC65O)C4)OC3C)OC2C)OC(C)C1OC1OC(CO)C(O)C(O)C1O (stereo not given)	1.41µM*	-47.4%	?	0.316µM*	0.206µM*	0.366µM*
COc1ccccc1OP(=O)(Nc1ccc(Br)cc1)Oc1ccccc1OC	15.8µM*	-79.2%	i	-22.1%	-12.4%	2.4%
CN1CCC(O)(c2ccc(F)cc2)C(C(=O)c2ccc(F)cc2)C1 (stereo not given)	/	/	i	-11.9%	/	/
C[C@H]1O[C@@H](O[C@H]2[C@@H](O)C[C@@H](O[C@H]3[C@@H](O)C[C@H](O[C@H]4CC[C@@]5(C)[C@H](CC[C@@H]6[C@@H]5CC[C@]5(C)[C@@H](C7=CC(=O)OC7)CC[C@]65O)C4)O[C@@H]3C)O[C@@H]2C)C[C@H](O)[C@@H]1O	0.316µM*	-48.8%	/	/	/	/
CSCCC(c1nnnn1-c1c(C)cccc1C)N1CCC2(CC1)C(=O)NCN2c1ccccc1 (stereo not given)	11.2µM*	-42.9%	?	?	?	?
COc1ccc(C(=O)OCC(=O)Nc2ccc([N+](=O)[O-])cc2OC)c(O)c1	4.9%	-1.7%	?	?	26.8%	2.7%
CC(C)N(CCNC(=O)CN1CCCC1=O)C(C)C	/	/	/	-0.2%	/	/
COc1ccc(C(c2nnnn2Cc2ccccc2)N2CCC(n3c(=O)[nH]c4ccccc43)CC2)cc1 (stereo not given)	?	0.8%	/	?	?	?
CCOC(=O)c1ccccc1OC(=O)NNc1ccccc1	4.4%	3.2%	?	?	11.6µM*	5.8µM*
CCCCn1c(=O)c(C(=O)NCc2ccncc2)c(O)c2ccccc21	10.2%	17.7%	?	-25.2%	?	-20.1%
Nc1nonc1-n1nnc(C(=O)N/N=C/c2ccc3c(c2)OCO3)c1CSc1ccccc1	28.8%	10.4%	i	-16.9%	-3.1%	8.8%
CN(Cc1ccccc1)C(=O)c1ccc(NC(=O)C2CCN(C(=O)OC(C)(C)C)CC2)cc1	-9.0%	1.7%	?	25.1µM*	-22.2%	-18.5%
C[C@@H]1CC2=CC(=O)CC[C@@H]2[C@H]2CC[C@@]3(C)[C@@H](CC[C@]3(C)O)[C@@H]21	/	/	i	-9.9%	/	/
CN1CCC(O)(c2cccs2)C(C(=O)c2cccs2)C1 (stereo not given)	?	-30.2%	i	18.7%	?	23.1µM*
CN1CC=C2C(C#N)=C(N)C(C#N)(C#N)C(c3ccncc3)C2C1 (stereo not given)	24.0%	-16.6%	i	-7.9%	11.2%	2.4%
O=C1NC(=O)C(CCc2ccncc2)(Cc2cccc(Cl)c2Cl)C(=O)N1c1ccc(Br)cc1 (stereo not given)	-10.4%	-3.4%	?	-6.0%	8.2µM*	16.4µM*
CC(C)CC1C(=O)N(Cc2cn(CC3CCCCC3)nn2)CCS(=O)(=O)N1Cc1ccc(-c2ccc(F)nc2)cc1 (stereo not given)	-8.2%	-17.7%	?	?	-27.3%	-29.0%
SMILES	TGFb inhibitor	HepG2 viability	S2 tox	ATXN2 expr inh	HT1080 IDH1KD tx	HT1080-NT tox
COc1cc2cc(c1Cl)N(C)C(=O)C[C@H](OC(=O)C(C)C)[C@]1(C)O[C@H]1[C@H](C)[C@@H]1C[C@@](O)(NC(=O)O1)[C@H](OC)C=CC=C(C)C2	/	/	/	-27.8%	/	/
CCc1ccc(N2C(=O)NC(=O)C(CCc3ccncc3)(CCc3ccncc3)C2=O)cc1	-6.5%	4.5%	i	-3.5%	10.0%	4.3%
COc1ccc(NC(=O)N2CCN(c3nc(-c4cccc(OC)c4)cs3)CC2)cc1	-8.3%	-25.9%	?	22.4µM*	?	-10.0%
Cc1ccc(CNC(=O)C(=O)NCC(c2cccnc2)N2CCN(c3ccc(F)cc3)CC2)cc1 (stereo not given)	7.4%	4.2%	i	?	/	/
CC1(O)CCC2C3CCC4=CC(=O)CCC4(C)C34OC4CC21C (stereo not given)	-3.9%	-9.1%	i	2.7%	5.7%	18.8%
CCN(CC)c1ccc(C=C2C(=O)NC(=S)NC2=O)cc1	17.8µM*	15.8µM*	?	/	?	?
CC1CCC(C(C)C)C(OC(=O)Cn2c(COc3ccccc3)[n+](C)c3ccccc32)C1 (stereo not given)	12.6µM*	20µM*	25.1µM*	?	11.6µM*	11.6µM*
O=C(COc1ccc(Br)cc1)N1CCN(Cc2c[nH]c3ccccc23)CC1	11.2µM*	-62.9%	i	-7.0%	-7.2%	-2.8%
CN(Cc1cccc(-c2ccncc2)c1)C(=O)Oc1ccccc1Cc1ccccc1	/	/	17.8µM*	?	13µM*	18.4µM*
O=C1C=CC2C3C(=O)N(c4ccccc4)C(=O)C3C1N2Cc1ccccc1 (stereo not given)	2.82µM*	12.6µM*	5.97µM*	?	10.3µM*	?
O=C(CN1CCCC1)c1ccccc1	-1.1%	-1.6%	/	/	/	/
Cc1cc(N2CCCCC2)nc2ccc(NC(=O)/C=C/c3ccc(OC(C)C)cc3)cc12	?	-23.1%	i	-10.3%	/	/
N[C@H](CO)Cc1ccccc1	0.2%	-4.8%	i	-7.7%	29.1µM*	-10.6%
Cc1cccc(OP(=O)(Nc2ccc(F)cc2)Oc2cccc(C)c2)c1	?	-84.2%	i	-24.2%	?	23.1µM*

High-throughput results as filed in PubChem BioAssay.
